# Only some compounds are listed: those with a hit (about 12% of all), similar ones and a draw of the others.
# BAZ2B inh = blocks human BAZ2B; Potency, µM (top dose mostly 114 µM), for the others: at the top dose activity change, negative = inhibition, hits mostly inhibitors; AlphaScreen BAZ2B-H3K14Ac peptide displacement; AID 504333; actives 4.4% (n = 360,000); Q9UIF8; also: % is scaled to controls: 0 for no effect and ±100 for the full control effect; nearly all actives have a fitted effect of over 60% in size
#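 Protein-peptide AlphaScreen: BAZ2B 50 nM, b-H3K14Ac 50 nM, 1x PBS pH 7.4 + 0.01% Tween-20. Preincubation 30 min RT; cpd 30 min RT (top 110 uM); beads 20 min RT, light-protected.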
# Sfp inh = Sfp phosphopantetheinyl transferase inhibition | Potency, µM, for the others: largest response in the series, negative = inhibition, actives largely listed as inhibitors | Biochemical Sfp PPTase activity, qHTS | AID 1490 | Q9F4F7 | actives 3.5% (n = 310,000);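 also: the enzyme is Sfp with the accession as filed and its product quenches rhodamine fluorescence; 0% = enzyme reaction without inhibitor and -100% = no enzyme wells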
#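 Sfp 15 nM + cpd, 15 min RT; start w/ rhodamine-CoA 5 uM, BHQ-2-YbbR 12.5 uM (final); 50 mM Hepes pH 7.6, 10 mM MgCl2, 0.01% NP-40, 0.01% BSA; read 525/598 nm at 0 and 30 min.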
# JMJD2A Tudor inh = JMJD2A Tudor domain (human) inhibition | O75164 | AlphaScreen JMJD2A-Tudor / H3K4me3 peptide binding | Potency, µM (titrated, usually from 114 µM), without a hit: at the top dose activity change, negative = inhibition, most hits filed as inhibitors | actives 4.4% (n = 390,000); also: % is scaled to controls: 0 for no effect and ±100 for the full control effect; nearly all actives have a fitted effect of over 50% in size
# PLK1 PBD block = blocks phosphopeptide binding to human PLK1 polo-box domain. Potency, µM, inactives show max response, negative = inhibition, most hits filed as inhibitors. Plk1 PBD binding of FITC phosphopeptide, fluorescence polarization. P53350. actives 2.8% (n = 360,000); also: series mostly up to about 57 µM; % is scaled to controls: 0 for no effect and ±100 for the full control effect; nearly all actives have a fitted effect of over 65% in size
# HP1b binding inh = inhibitors of HP1-beta chromodomain binding to methylated histone tails; actives 0.56% (n = 390,000); Potency, µM (series often up to 114 µM), without a hit: at the top dose activity change, negative = inhibition, hits mostly inhibitors; AlphaScreen HP1-beta / biotin-H3K9me3 peptide binding; P83916; also: nearly all actives have a fitted effect of over 70% in size
#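 Compound inhibition of the preformed complex between 50 nM HP1-beta and 50 nM biotinylated H3K9me3 peptide was read by AlphaScreen. Buffer was PBS pH 7.4 with 0.01% Tween-20. Incubations ran 30 min at room temperature, with 10 ug/mL donor/acceptor beads.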
# G9a inh = G9a (human) methyltransferase inhibition. Q96KQ7. G9a H3K9 monomethylation, AlphaScreen, 2 h. Potency, µM (highest dose often 102 µM), inactives show at the top dose activity, negative = inhibition, most hits filed as inhibitors. actives 8.8% (n = 350,000). AID 504332; also: % is scaled to controls: 0 for no effect and ±100 for the full control effect; nearly all actives have a fitted effect of over 75% in size
#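 AlphaScreen detection with an anti-monomethyl H3K9 antibody quantified product after a 2 h room-temperature reaction containing 500 nM biotinylated H3K9 peptide, 20 µM SAM and 20 nM enzyme, which had been preincubated 15 min with compound.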
# Numbers without * were called inactive; ? = inconclusive; . = not tested or not shown; ! = not confirmed by another sample; [ ] = dose if it differs, or a comment. Calls follow the shape of the dose curve; as a rule, active = well fitted curve in the direction sought with a large enough effect; inconclusive = small, poorly fitted or top-dose-only effect, or another doubt; inactive = no such curve, though single readings can be large; an effect the other way counts as inactive or inconclusive. Potency is read from the fitted curve at half-maximal effect.
SMILES,BAZ2B inh,Sfp inh,JMJD2A Tudor inh,PLK1 PBD block,HP1b binding inh,G9a inh
CC(=O)Nc1sc2c(c1CN1CCN(c3ccccn3)CC1)CCCC2,?,-4%,?,-10%,-22%,32µM*
COc1ccc(-c2nc3cnc(N4CCNCC4)nc3n(C3CC3)c2=O)cc1,.,29%,.,.,.,-7%[12.7 µM]
COc1ccccc1NC(=O)COC(=O)C1CCCC1,.,.,-1%,-16%,29%,.
O=C(O)CC1=C(O)C(=O)N(c2ccccc2)C1c1ccc(Br)cc1 (stereo unspecified),-6%,9%,-11%,-8%,30%,39%[0.501 µM]
CCCN(CCC)C(=O)Cn1c(=O)n(-c2ccc(C)c(C)c2)c(=O)c2c3c(sc21)CCCCC3,2%,.,-1%,.,19%,5%[59 µM]
COc1cccc(C(=O)OCC(=O)Nc2sc3c(c2C(N)=O)CCC3)c1O,50µM*,.,?,?,-2%,?
COc1ccc(NC(=O)c2ccccc2SC)cc1,8%,-2%,-6%,-3%,37%,45µM*
O=C(NC1CC(=O)N(c2cccc(F)c2)C1)C1CCCC1 (stereo unspecified),-1%,.,-4%,.,-5%,-1%[59 µM]
CCCC(=O)Nc1sc(C(=O)OC)c(C)c1C(N)=O,-4%,28µM*,-7%,21µM*,-22%,11µM*
CC(C)OC(=O)c1sc2nc(-c3ccccc3)ccc2c1N,5%,-18%,19%,-3%,44%,.
Nc1c(S(=O)(=O)O)cc(Nc2ccc(Nc3nc(Cl)nc(Nc4ccc(S(=O)(=O)O)cc4)n3)c(S(=O)(=O)O)c2)c2c1C(=O)c1ccccc1C2=O,.,.,.,.,.,1µM*
COC(=O)c1nn(-c2ccc(OC)cc2)c(=O)cc1O,-18%,-16%,-19%,-7%,-10%,-42%
Cc1ccc(-c2csc(N(CCCN3CCOCC3)C(=O)c3ccco3)n2)cc1,?,?,-35%,-2%,0%,?
CCn1c(SCC(=O)Nc2ccc3c(c2)n(C)c(=O)n3C)nnc1-c1ccncc1,?,-4%,-12%,-12%,10%,.
CCOc1cc(/C=N/NC(=O)C(=O)N/N=C/c2ccc(O)c(OCC)c2)ccc1O,-1%,22%,-16%,6%,37%,.
O=C(O)c1cccc2c1C(=O)c1ccc(-c3ccc(F)cc3OCc3ccccc3)cc1S2(=O)=O,79µM*,.,?,21µM*,-2%,-13%[0.501 µM]
CC1(C)CC(=O)C2=C(C1)Nc1ccccc1S2,?,0%,-23%,-26%,-24%,40µM*
Fc1ccccc1Cn1c(-c2ccccc2)nc2ccccc21,106%,.,5%,.,98%,36%[59 µM]
Cn1c(=O)c2c(nc(Sc3ccccc3N)n2C)n(C)c1=O,1%,-12%,-26%,-23%,20%,10µM*
O=C(NC(=S)Nc1cccc2cc(O)ccc12)c1ccccc1Br,?,3%,?,-3%,-12%,32µM*
O=C(NCC(=O)N1CCN(C(=O)c2ccccc2)CC1)c1ccc(Cl)cc1Cl,17%,.,6%,-2%,35%,?
c1ccc(COc2cccc(CNCc3ccccn3)c2)cc1,?,?,-27%,-1%,40%,0%[12.7 µM]
Cc1ccccc1C(=O)NCCCCc1ccccc1,-3%,-1%,9%,-2%,56%,17%[59 µM]
COC(=O)C1=C(C)N(CCCC(=O)O)C(=O)NC1c1ccc([N+](=O)[O-])cc1 (stereo unspecified),.,.,-16%,-2%,28%,.
Cc1cc(C)c(S(=O)(=O)n2cnc3ccccc32)c(C)c1,-9%,-7%,-12%,-7%,37%,89µM*
SMILES,BAZ2B inh,Sfp inh,JMJD2A Tudor inh,PLK1 PBD block,HP1b binding inh,G9a inh
Cc1ccc(C)c(N2CCN(S(=O)(=O)c3c(C(=O)N4CCCCC4)c(C)n(C)c3C)CC2)c1,?,19%,?,-19%,10%,79µM*
CCc1nn(CC(=O)NC(C)CCc2ccccc2)c(=O)c2cc3cc(F)ccc3n12 (stereo unspecified),?,2%,-12%,-9%,-1%,50µM*!
NC(CCCCCP(=O)(c1ccccc1)c1ccccc1)C(=O)O (stereo unspecified),-18%,-4%,10µM*,-14%,-1%,?
COCc1cccc(-c2csc(C(C)(NC(C)=O)c3ccccc3)n2)c1 (stereo unspecified),.,.,.,-12%,.,.
S=c1[nH]nc(CSc2nc3ccccc3s2)n1C1CCCCC1,?,-16%,?,-22%,-20%,10µM*
Cc1ccc(/C(O)=C2\C(=O)C(=O)N(c3cc(C)on3)C2c2cccc(Cl)c2)cc1 (stereo unspecified),-5%,23%,-16%,-13%,30%,45µM*
CCCCCc1cc(=O)oc2c(C(CCN3CCCC3)c3ccc4c(c3)OCO4)c(OC)cc(OC)c12 (stereo unspecified),.,40µM*,50µM*,.,-34%,.
CCNC(=S)N/N=C(\C)c1ccc2c(c1)OCCO2,?,26%,-34%,-2%,-20%,17%[59 µM]
COC(=O)c1sc2nc(N)c(C#N)cc2c1N,-32%,-18%,-15%,2%,15%,45µM*
Cn1nc([N+](=O)[O-])nc1Oc1ccccc1N,4%,-26%,1%,0%,40%,-13%
Cc1cc(C)n(CCc2nc(-c3ccco3)cs2)n1,50µM*,8.9µM*,50µM*,16µM*,?,3.5µM*
Cc1cccc(C)c1NC(=O)NC1(C(=O)NCC2CCCO2)CCCCC1 (stereo unspecified),5%,4%,7%,-20%,31%,-1%
O=C(Nc1cccc(-c2nnc(-c3ccco3)o2)c1)c1ccccc1,-4%,21%,-8%,0%,19%,8%
c1ccc(-c2nccc(-c3ccco3)n2)nc1,32µM*,7%,?,4%,32%,?
Cc1c(CCOC(=O)C23CC4CC(CC(C4)C2)C3)sc[n+]1CC#N,0%,7%,-13%,-6%,19%,-42%
CCC(C)Sc1nnc(NS(=O)(=O)Cc2ccccc2)s1 (stereo unspecified),-24%,9%,-8%,-27%,44%,32µM*
CC(C)C1Oc2ccccc2N(CC(=O)N(Cc2ccncc2)Cc2ccco2)C1=O (stereo unspecified),-25%,45µM*,-28%,-13%,4%,?
COc1cccc(NC(=O)Nc2ccccc2SC)c1,-19%,-11%,-32%,19µM*,13%,6%
CCN1CCN(CCCN(Cc2ccco2)C(=S)Nc2ccc(Cl)c(C)c2)CC1,-20%,13%,-18%,0%,10%,?

# From PubChem BioAssay
